Screens (PubChem)
Shown are actives, neighbours in structure and some others; about 5.6% of the full set was active somewhere.
CtBP-E1A blk – blocks the CtBP interaction with E1A; AlphaScreen GST-E1A/His-CtBP binding, 1536-well; hits give low values; activity change, % (test concentration not listed); 340,000 tested, 0.49% active; in the data active = activity change below about -65%; inconclusive = mostly about -30% to -63%
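In 5 uL wells, 23 nL compound meets equimolar GST-E1A and His-CtBP (5X stock 125 nM each) for 2 h, 37 °C. Beads (5X, 50 ug/mL) then 1 h, 37 °C, dark.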
Six1-Eya2 blk – Six1/Eya2 interaction inhibition; Q15475+O00167; AlphaScreen GST-Six1/His-Eya2 binding, biochemical; hits give low values; activity change, % (no concentration beside the values); 360,000 tested, 0.56% active; AID 651725; in the data active = activity change below about -65%; inconclusive = mostly about -30% to -63%
Target sequence (O00167 whole entry, looked up): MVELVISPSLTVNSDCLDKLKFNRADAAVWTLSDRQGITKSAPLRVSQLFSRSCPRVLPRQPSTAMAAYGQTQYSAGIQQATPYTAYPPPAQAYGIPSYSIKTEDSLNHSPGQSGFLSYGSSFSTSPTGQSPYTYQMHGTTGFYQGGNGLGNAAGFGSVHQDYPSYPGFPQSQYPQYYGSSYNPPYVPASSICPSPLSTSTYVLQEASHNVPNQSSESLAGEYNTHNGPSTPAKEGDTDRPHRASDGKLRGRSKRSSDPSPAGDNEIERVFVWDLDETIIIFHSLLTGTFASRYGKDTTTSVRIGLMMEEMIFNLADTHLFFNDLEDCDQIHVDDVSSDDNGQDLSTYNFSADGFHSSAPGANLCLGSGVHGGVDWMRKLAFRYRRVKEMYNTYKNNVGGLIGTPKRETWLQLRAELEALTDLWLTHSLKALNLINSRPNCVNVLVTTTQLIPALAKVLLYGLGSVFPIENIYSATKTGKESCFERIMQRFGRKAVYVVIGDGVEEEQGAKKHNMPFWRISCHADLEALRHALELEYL
Target sequence (Q15475 whole entry, looked up): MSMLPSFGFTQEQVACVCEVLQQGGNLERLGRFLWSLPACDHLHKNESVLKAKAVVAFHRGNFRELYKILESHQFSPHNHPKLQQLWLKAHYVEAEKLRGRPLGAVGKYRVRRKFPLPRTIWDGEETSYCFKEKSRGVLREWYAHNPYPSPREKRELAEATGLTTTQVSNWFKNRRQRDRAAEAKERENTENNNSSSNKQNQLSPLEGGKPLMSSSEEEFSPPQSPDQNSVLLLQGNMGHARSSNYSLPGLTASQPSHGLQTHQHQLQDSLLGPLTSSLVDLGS
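GST-Six1 + His-Eya2 (5X stock: 250/500 nM); Tris pH 8.0, 300 mM NaCl, 0.05% BSA, 0.02% Tween 20; GSH donor/Ni acceptor beads; 1 h 37 °C dark; AlphaScreen readout.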
PKM2 act – activators of human pyruvate kinase M2. 260,000 tested, 0.34% active. Potency, µM (series often up to 57.5 µM), actives largely listed as activators. P14618. purified PKM2, Kinase-Glo ATP luminescence, activation; response scale: 0% is enzyme alone, no compound; note: nearly all actives have a fitted effect of over 55% in size
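Kinase-Glo luminescence reports ATP generated from ADP (0.1 mM) and PEP (0.5 mM) by purified hPK-M2 after 1 h at room temperature, pH 7.2 imidazole buffer; intermediate enzyme activity allows detecting inhibitors and activators.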
VP16 counter – inhibits Gal4-VP16 luciferase reporter, ROR gamma counter-screen; Drosophila S2 Gal4-VP16 UAS-luciferase, luminescence, 20 h; Potency, µM (top dose mostly 53.6 µM), usual class: inhibitors; 310,000 tested, 3.5% active; AID 2546;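 note: Gal4-VP16 expression switched on by copper sulfate through the metallothionein promoter; nearly all actives have a fitted effect of over 50% in size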
RORg inh – ROR gamma (mouse) transcription inhibition | Drosophila S2 Gal4-RORgamma UAS-luciferase reporter, 20 h | AID 2551 | Potency, µM (top dose mostly 53.6 µM), most hits filed as inhibitors | 310,000 tested, 5.4% active | P51450; note: nearly all actives have a fitted effect of over 60% in size
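Drosophila S2 cells stably expressing Gal4-DBD/mouse RORγ fusion under metallothionein promoter plus UAS-luciferase; compound 1 h, then 700 uM CuSO4 induction for 20 h at ambient temperature; inhibition read as reduced luminescence.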
Large screens that a line does not name were inactive. Unless noted, calls come from the whole dose curve; as a rule, active = well fitted curve in the direction sought with a large enough effect; inconclusive = small, poorly fitted or top-dose-only effect, or another doubt; inactive = no such curve, though single readings can be large; an effect the other way counts as inactive or inconclusive.

O=C(c1ncc[nH]1)c1cccs1	none
COc1ccc2cc(/C(C)=N/NC(=S)Nc3cc(S(=O)(=O)N4CCOCC4)ccc3N3CCOCC3)ccc2c1	RORg inh 6.3µM (no result: CtBP-E1A blk, Six1-Eya2 blk)
Cc1[nH]nc(-c2ccc(O)cc2O)c1-c1nc2ccccc2s1	none
Cc1ccnc(NC(=O)c2ccccc2NC(=O)c2ccc(Cl)cc2Cl)c1	VP16 counter 13µM, RORg inh inconclusive (no result: CtBP-E1A blk)
COc1ccc(/C=N\NC(=O)c2cccc(Br)c2)c(OC)c1	none
CC(C)(C)OC(=O)NCCCC[C@H](NC(=O)c1[nH]cnc1C(=O)N[C@@H](Cc1ccccc1)C(=O)OC(C)(C)C)C(=O)OC(C)(C)C	VP16 counter inconclusive, RORg inh 7.9µM
CCOC(=O)c1nc(SC)n(C)c1C(=O)OCC	none
S=C(Nc1cccc(Cl)c1)Nc1ccccc1Oc1ccccc1	VP16 counter inconclusive, RORg inh 10µM
N/C(=N\N=C\c1ccc(Cl)cc1)N/N=C/c1ccc(Cl)cc1	RORg inh 14µM (no result: CtBP-E1A blk, Six1-Eya2 blk, PKM2 act)
O=c1oc2cc(OCc3c(F)cccc3Cl)ccc2cc1-c1ccccn1	none
COc1ccccc1CNC(=O)CCC(=O)n1ncc2cc(C)ccc21	none
Cc1c(Cl)cccc1NC(=S)NCCC(C)C	VP16 counter 6.3µM, RORg inh 4.5µM
Cc1cccc(C)c1NC(=S)N/N=C/c1ccccc1C(=O)O	PKM2 act inconclusive, RORg inh inconclusive
O=C(COC(=O)c1cnc(Cl)c(Cl)c1)Nc1ccc(S(=O)(=O)N2CCCC2)cc1	CtBP-E1A blk inconclusive, Six1-Eya2 blk -77.1
CCCOc1ccc(/C=N/Nc2ccccc2[N+](=O)[O-])c(O)c1	VP16 counter inconclusive, RORg inh 7.08µM
Cc1ccc(S(=O)(=O)N2CCCCC2)cc1C(=O)OC(C)C(=O)NCC1CCCCC1 (stereo unspecified)	none (no result: PKM2 act, VP16 counter, RORg inh)
CC(C)c1ccc(Cn2ccc3c4c(N)nc(NC5CC5)nc4ccc32)cc1	VP16 counter inconclusive, RORg inh 16µM (no result: CtBP-E1A blk, Six1-Eya2 blk, PKM2 act)
CN(C)S(=O)(=O)Oc1ccsc1C(=O)Nc1ccc(Cl)cc1	VP16 counter 25.1µM
COc1cc(/C=N/NC(N)=O)cc(Br)c1OCc1ccc(C)cc1	none
CCNC(=S)N1N=C2c3ccccc3CCC2C1c1ccc(F)cc1 (stereo unspecified)	VP16 counter inconclusive, RORg inh 8.9µM
COc1cccc(-c2nc(NCc3ccc(OC)cc3OC)c3ccccc3n2)c1	none (no result: CtBP-E1A blk, Six1-Eya2 blk, PKM2 act)
COC(=O)c1cccc(NC(=O)c2cccnc2C(=O)O)c1C	none
O=C(/C=C/c1ccco1)Oc1cc(Br)cc(/C=N/NC(=O)c2ccccc2O)c1	CtBP-E1A blk -92, Six1-Eya2 blk -88, VP16 counter 2.8µM, RORg inh 3.2µM
COc1cccc2cc(C(C)N(CCCN3CCOCC3)C(=S)Nc3ccc(C)c(C)c3)oc12 (stereo unspecified)	VP16 counter inconclusive, RORg inh 11µM
COc1ccccc1Nc1nc(N)nc(CSC(=S)N2CCN(c3ccccc3)CC2)n1	none
COc1ccc(OC)c(-c2nc(CN3CCCCC3c3cccnc3)c(C)o2)c1 (stereo unspecified)	none
Cc1cccc(N(C(=O)CNC(=O)c2cccs2)C(C(=O)NC2CCCC2)c2ccncc2)c1 (stereo unspecified)	none (no result: PKM2 act)
COc1ccc(CCCc2n[nH]c(=S)o2)cc1	RORg inh 13µM
Nc1c(-c2ccccn2)cnn1-c1nc(-c2ccc(F)cc2)cs1	RORg inh 5µM
O=C(Oc1c(CN2CCOCC2)cc(Cl)c2cccnc12)c1ccc(F)cc1	CtBP-E1A blk -92, Six1-Eya2 blk -91
CCOC(=O)C(C)/C(C)=N/NC(=O)c1cc2ccccc2cc1O (stereo unspecified)	VP16 counter 12.6µM, RORg inh 11.2µM
CC(C)Cc1nc(N2CCN(C(=O)C(C)C)CC2)c(C#N)c2c1CCC2	RORg inh 1.41µM
Cc1cc(C)c(C(=O)/C=C/c2cccc3ccccc23)c(=O)[nH]1	VP16 counter 13µM, RORg inh inconclusive
Cc1cc(NS(=O)(=O)c2ccc(NC(=O)c3cnc(Cl)c(Cl)c3)cc2)nc(C)n1	Six1-Eya2 blk -91 (no result: CtBP-E1A blk, PKM2 act, VP16 counter, RORg inh)
C[C@@H]1CN([C@@H](C)CO)C(=O)CCCn2nncc2CO[C@H]1CN(C)C(=O)C1CC1	none (no result: PKM2 act, VP16 counter, RORg inh)
COc1cc2[nH]c(=S)nc(NCc3cccs3)c2cc1OC	CtBP-E1A blk -89.5, Six1-Eya2 blk -84.5, VP16 counter 12.6µM, RORg inh 6.31µM
O=C(COc1ccc(Cl)cc1)NNC(=O)c1ccccc1C(=O)O	none
Cc1csc(NC(=O)CSCC(=O)O)c1-c1nc2ccccc2s1	Six1-Eya2 blk inconclusive, VP16 counter 8.9µM
Cc1[nH]nc(-c2ccc(O)cc2O)c1-c1ccc(Cl)cc1	VP16 counter 22.4µM, RORg inh 12.6µM
CSC(=Nc1ccccc1)C(C#N)c1nc2ccccc2[nH]1 (stereo unspecified)	RORg inh 5.6µM
Cc1cc(C)c2nc(NNC(=O)c3cc(=O)c4ccccc4o3)sc2c1	PKM2 act inconclusive, VP16 counter inconclusive, RORg inh 5.01µM
Cc1ccc(-c2nn(-c3ccccc3)cc2C(=O)Nc2ccc(C(=O)O)cc2)cc1	RORg inh inconclusive
CCN(CC)C(=S)SCC(=O)Nc1nc(-c2ccccc2)c(-c2ccccc2)o1	VP16 counter 8.91µM, RORg inh 4.47µM
O=C(NC(NNc1ccc([N+](=O)[O-])cc1)(C(F)(F)F)C(F)(F)F)c1ccccc1Cl	none
CCOC(=O)c1c(C)oc2c1c1c(c3ccccc32)OCN(Cc2cccnc2)C1	VP16 counter 7.94µM, RORg inh 1.78µM
C#CCN(C[C@H]1[C@H](OC(=O)NCc2ccccc2F)[C@H](OC(=O)NCc2ccccc2F)C[C@H]2C(=O)N(c3ccccc3)C(=O)[C@@H]12)S(=O)(=O)c1ccc(C)cc1	none (no result: PKM2 act, VP16 counter, RORg inh)
Cc1ccc2oc(=O)c(/C=C(\O)C(C)(C)C)nc2c1	RORg inh 5µM (no result: PKM2 act)
